# SW480 rerep = DNA re-replication induction in SW480 cells | hit rate 1.8% among 340,000 | SW480 DNA re-replication, Hoechst DNA content imaging, 48 h | AID 624297 | Potency, µM (titrated, usually from 46.1 µM), without a hit: at the top dose re-replication activation, hits mostly activators; further: potency means the concentration at half of the fitted maximal effect; % of control where 0% means no effect; nearly all actives have a fitted effect of over 55% in size
#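 250 cells/well; 23 nL cpd via pin tool; 48 hr, 37 C, 5% CO2; Hoechst 40 min; imager read of total nuclear intensity, ex 405/em 500-530 nm.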
# KB-3-1 cytotox = KB-3-1 parental cell cytotoxicity; Potency, µM (series often up to 46.1 µM), most hits filed as cytotoxic; AID 1347075; KB-3-1 viability, CellTiter-Glo ATP luminescence, 72 h; hit rate 1.4% among 400,000; further: potency means the concentration at half of the fitted maximal effect; on the % scale 0 is the no-effect control and ±100 the full control effect; nearly all actives have a fitted effect of over 60% in size
#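 Using CellTiter-Glo luminescence, growth of non-resistant KB-3-1 adenocarcinoma cells is assessed 72 h after pin-tool compound addition at 37 °C. Normalized responses across the concentration series yield fitted curves.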
# KB-V1 cytotox = KB-V1 MDR subline cytotoxicity. KB-V1 MDR cells viability, CellTiter-Glo, 72 h. AID 1347076. hit rate 3.4% among 400,000. Potency, µM (doses to about 46.1 µM), usual class: cytotoxic; further: potency means the concentration at half of the fitted maximal effect; on the % scale 0 is the no-effect control and ±100 the full control effect; nearly all actives have a fitted effect of over 60% in size
#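 Cytotoxicity via CellTiter-Glo luminescence after 72 h compound exposure at 37 degrees C. Cells: drug-selected KB-V1 line, DMEM phenol-red free plus 10% FBS. Compounds tested at multiple concentrations; normalized data fitted to concentration-effect curves.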
# Giardia killer = kills Giardia lamblia; Giardia lamblia trophozoite viability; activity change, % at 7.66 µM, hits read low; hit rate 0.15% among 340,000; AID 540267; in the data active means activity change below about -80%; inconclusive means between about -30% and that limit;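 further: parasites exposed to compound for two days anaerobically before the ATP read; on the % scale 0 is the no-effect control and ±100 the full control effect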
#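 ATP-content bioluminescence gauges trophozoite survival. Cells (100/well) receive compound and incubate anaerobically for 48 hrs at 37 deg C; detection reagent follows for 15-30 min at room temperature.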
# S-ASM inh = inhibitors of human secretory acid sphingomyelinase; placental ASM, HMU-PC fluorogenic substrate, 60 min; P17405; Potency, µM (top dose mostly 57.5 µM), for the others: at the top dose activity change, negative = inhibition, hits mostly inhibitors; hit rate 0.006% among 340,000; AID 504937; further: potency means the concentration at half of the fitted maximal effect
# Target sequence (P17405 47-631 limits assumed): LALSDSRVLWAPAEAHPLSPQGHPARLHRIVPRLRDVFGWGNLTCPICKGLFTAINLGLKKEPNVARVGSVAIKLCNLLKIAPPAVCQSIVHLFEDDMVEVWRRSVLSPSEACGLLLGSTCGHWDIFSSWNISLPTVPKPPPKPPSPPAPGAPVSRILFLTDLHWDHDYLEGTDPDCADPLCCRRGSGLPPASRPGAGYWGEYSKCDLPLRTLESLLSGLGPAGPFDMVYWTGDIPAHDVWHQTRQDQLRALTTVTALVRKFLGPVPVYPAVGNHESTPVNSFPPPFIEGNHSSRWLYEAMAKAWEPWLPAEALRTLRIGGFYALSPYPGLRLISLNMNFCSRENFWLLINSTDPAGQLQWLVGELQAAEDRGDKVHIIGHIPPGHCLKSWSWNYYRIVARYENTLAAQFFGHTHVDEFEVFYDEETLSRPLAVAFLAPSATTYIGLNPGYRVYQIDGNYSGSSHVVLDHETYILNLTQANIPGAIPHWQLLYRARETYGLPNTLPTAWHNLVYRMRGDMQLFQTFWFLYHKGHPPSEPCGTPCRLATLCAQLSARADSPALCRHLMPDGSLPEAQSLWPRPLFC
#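 Fluorogenic HMU-PC substrate (9 uM final) is turned over by placental ASM in 60 min at 37 C after a 10 min compound preincubation. Reaction ended by alkaline stop (pH 10), with fluorescence read at 386/447 nm.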
# MCF10A rereplic = induces DNA re-replication in MCF 10a normal breast cells; MCF 10A DNA re-replication, Hoechst nuclear intensity, 48 h; Potency, µM (titrated, usually from 46.1 µM), for inactives: at the top dose activity, positive = re-replication, hits mostly activators; hit rate 2.9% among 350,000; AID 624296; further: potency means the concentration at half of the fitted maximal effect; % of control where 0% means no effect; nearly all actives have a fitted effect of over 50% in size
# Numbers without * were called inactive; i = inactive; ? = inconclusive; nt = no result shown; [ ] = remark or other dose. A selection: hits, their analogues and other compounds. The true share with any hit is near 6.9%. Unless noted, the call rests on the fitted dose curve; in most records, active means well fitted curve in the direction sought with a large enough effect; inconclusive means small, poorly fitted or top-dose-only effect, or another doubt; inactive means no such curve, though single readings can be large; an effect the other way counts as inactive or inconclusive.
SMILES,SW480 rerep,KB-3-1 cytotox,KB-V1 cytotox,Giardia killer,S-ASM inh,MCF10A rereplic
CCc1ccc(CN(C)C(=O)CCc2nc3ccccc3n(-c3ccc(OC)cc3)c2=O)cc1,?,i,12µM*,-5,-10%,?
Cc1cccc(N2CCN(C(=O)Cc3cn(C)c4ccccc34)CC2)c1C,?,?,18µM*,13,-13%,18µM*
Cc1ccccc1CS(=O)(=O)Cc1ccc(C(=O)NCc2ccc(F)cc2)o1,nt,i,?,nt,nt,nt
Cc1ccc2occ(CC(=O)N(Cc3ccc(Cl)cc3)Cc3ccco3)c2c1,nt,i,?,nt,nt,nt
COCCOC(=O)c1c(C)oc2ccc(OS(C)(=O)=O)cc12,-25%,?,?,11,-2%,17%
CC/C(=N\NC(=O)c1c(-c2ccccc2)noc1C)c1ccc(C)o1,2%,i,13µM*,11,2%,17%
CCCNC(=O)Cn1nc(-c2ccc(OC)cc2)c2cnc3ccc(F)cc3c21,nt,i,i,nt,nt,nt
CN(C)c1nc(NCc2ccccc2)nc(N/N=C/c2ccc3c(c2)OCO3)n1,26%,i,?,2,-23%,23µM*
Cc1nc2c(-c3ccccc3)c(C)[nH]n2c(=O)c1Cc1ccc(C(C)C)cc1,nt,i,?,nt,nt,nt
O=C(c1ccccc1NS(=O)(=O)c1ccc2c(c1)OCCO2)N1CCOCC1,12µM*,i,i,8,3%,6.5µM*
Cc1nn(Cc2ccccc2Cl)c(C)c1C(=O)NCc1ccco1,-9%,i,i,-21,-1%,3%
Cn1cc2ccc(-c3ccc4ncnc(NCc5cccs5)c4c3)cc2n1,nt,i,i,nt,nt,nt
CN(C)CCNc1ncnc2c1ncn2[C@H]1CN(Cc2ccc(F)cc2)C[C@@H](CO)O1,nt,8.2µM*,i,nt,nt,nt
CCOC(=O)c1c(C)[nH]c(C)c1C(=O)COC(=O)/C=C/c1cccc(Cl)c1,12%,i,?,-13,-12%,20%
CC(C)n1c(=NC(=O)c2ccco2)c(C#N)cc2c(=O)n3ccccc3cc21,13µM*,?,i,-3,i,8.9µM*
O=C(O)C1CCCN1S(=O)(=O)c1ccc(F)cc1 (configuration not stated),-39%,i,i,-3,-2%,3%
COc1ccc(-c2noc(C3CCCN(S(=O)(=O)c4cccc(Cl)c4)C3)n2)cc1OC (configuration not stated),2%,?,5.2µM*,-3,-7%,?
Cc1ccc(C2=Nc3ccccc3N(CC(=O)NCc3ccccc3Cl)C(=O)C2)cc1C,nt,i,i,nt,nt,nt
Cc1cccc(N2CCN(C(c3ccccc3)c3nnnn3C(C)(C)C)CC2)c1C (configuration not stated),?,?,9.2µM*,14,-2%,18%
C(=NNc1nnn(Cc2ccccc2)n1)c1ccccc1,nt,?,16µM*,nt,nt,nt
CC(C)C(=O)Nc1cccc(C(=O)Nc2nnc(C(F)(F)F)s2)c1,nt,i,i,nt,nt,nt
C[Si](C)(C)O[Si](C)(C)C,-3%,nt,nt,nt,nt,1%
C[C@H](NC(=O)c1[nH]cnc1C(=O)Nc1ccccc1)c1ccccc1,3%[9.22 µM],?,i,-11,-4%,?
O=C(c1ccc(CSc2nc3ccncc3n2Cc2cccc(F)c2)cc1)N1CCCCC1,nt,?,i,nt,nt,nt
COc1ccc(-c2nnc(-c3cc4ccccc4oc3=O)o2)cc1,2%,i,i,7,45%,-1%
SMILES,SW480 rerep,KB-3-1 cytotox,KB-V1 cytotox,Giardia killer,S-ASM inh,MCF10A rereplic
COc1cccc(N=c2oc3ccc(OC)cc3cc2-c2nc3ccccc3[nH]2)c1,?,i,i,-11,30%,?
O=S(=O)(NCC1CCCO1)c1ccccc1F (configuration not stated),-7%,i,i,9,3%,-7%
CCOc1ccccc1O[C@@H](c1ccccc1)[C@@H]1CNCCO1,3%,nt,nt,nt,nt,13%
Cc1nc2c(sc3nc(N4CCOCC4)c4c(c32)CC(C)(C)OC4)c(-c2ccc(Cl)cc2)c1C(=O)O,5.2µM*,?,i,-1,31%,0.46µM*
CCN1c2ccccc2-c2nc(SCC(=O)Nc3cc(F)ccc3F)ncc2S1(=O)=O,nt,?,i,nt,nt,nt
CC(C)[C@H](NC(=O)c1ccccc1Cl)C(=O)OCc1cc([N+](=O)[O-])cc2c1OCOC2,-2%,i,21µM*,-6,4%,13%
CC(=O)Nc1ccc(-c2ccnc3c2CC(C(=O)Nc2ccccc2)O3)cc1 (configuration not stated),nt,21µM*,?,nt,nt,nt
Cc1ccc(-c2cc(-c3ccc(F)cc3)c(C#N)c(N)n2)o1,21µM*,i,i,-3,i,4.1µM*
CCn1c(CNc2ccc(OC)cc2)nnc1SCC(=O)Nc1ccc(F)cc1,2%,i,21µM*,-1,2%,-2%
O=C(Nc1cc(F)cc(F)c1)Nc1nnc(-c2ccncc2)s1,nt,i,i,nt,nt,nt
N#Cc1ccc(N2Cc3ccccc3C2=NC(=O)c2cccnc2Cl)cc1,3%,?,16µM*,52,-5%,?
Clc1ccc(-n2ncc3c(NCc4ccco4)ncnc32)cc1,?,5µM*,?,-21,1%,?
COc1cc(-c2ccc(NC(C)=O)c(OC)c2)ccc1NC(C)=O,0%,i,i,25,-1%,9%
COc1cccc(NC(=O)c2sc3nc(N4CCOCC4)c4c(c3c2N)CC(C)(C)OC4)c1,nt,i,i,nt,nt,nt
N#Cc1ccccc1Sc1ccccc1C(=O)Nc1ccc(Br)cc1,7%,i,18µM*,-13,-2%,9%
COc1ccc(N(CC(=O)Nc2cc(C)on2)S(=O)(=O)c2cc(C)ccc2C)cc1,?,?,5.8µM*,15,-2%,23%
COc1cc(/C=N/OCC(=O)NC23CC4CC(CC(C4)C2)C3)ccc1OCc1ccccc1,?,?,?,-22,-8%,21µM*
c1cnc(N2CCN(c3nc4ccccc4n4cnnc34)CC2)nc1,-10%,?,7.3µM*,12,-1%,-3%
COc1ccc(NC(=O)C[C@H]2C(=O)N(c3ccccc3)C[C@@H]2Cc2ccccc2)cc1,nt,i,15µM*,nt,nt,nt
NNC(=O)c1sc(-c2ccccc2)cc1N,9%,i,?,-2,42%,21µM*
Cc1ccc(S(=O)(=O)N2CCN(c3ncnc4scc(-c5ccccc5)c34)CC2)cc1,3%,?,7.3µM*,-1,-4%,?
O=C(NCCc1ccccc1)c1nccc2ccccc12,-2%,i,i,-10,3%,0%
